Measured values as given in PubChem BioAssay (Tox21).
Where “and” joins values, the source holds several entries; their conditions need not be identical. Equal entries are not always repeated. Records with an inconclusive call do not appear. Where a structure was tested more than once in an assay, its records may differ in their call. Calls of active or inactive are those of the source. Unless noted, the call rests on the fitted dose curve; in most records, active means well fitted curve in the direction sought with a large enough effect in the repeat runs; inconclusive means weak or mixed curves; inactive means no such curve, though single readings can be large; an effect the other way counts as inactive or inconclusive.

Legend:
[1] = qHTS assay to identify aromatase inhibitors - cell viability counter screen (AID 743084);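 further: cells stimulated with testosterone during compound exposure; nearly all actives have a fitted effect of over 55% in size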
[2] = molecular target: Aryl hydrocarbon receptor (Homo sapiens) (UniProt P35869); experiment: qHTS assay to identify small molecule that activate the aryl hydrocarbon receptor (AhR) signaling pathway (AID 743085); further: nearly all actives have a fitted effect of over 15% in size;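 on activation: HG2L7.5c1 human HepG2 liver cells with stably integrated DRE-driven firefly reporter; series mostly up to about 70 µM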
Sequence of Aryl hydrocarbon receptor (Homo sapiens) (P35869 whole entry, looked up): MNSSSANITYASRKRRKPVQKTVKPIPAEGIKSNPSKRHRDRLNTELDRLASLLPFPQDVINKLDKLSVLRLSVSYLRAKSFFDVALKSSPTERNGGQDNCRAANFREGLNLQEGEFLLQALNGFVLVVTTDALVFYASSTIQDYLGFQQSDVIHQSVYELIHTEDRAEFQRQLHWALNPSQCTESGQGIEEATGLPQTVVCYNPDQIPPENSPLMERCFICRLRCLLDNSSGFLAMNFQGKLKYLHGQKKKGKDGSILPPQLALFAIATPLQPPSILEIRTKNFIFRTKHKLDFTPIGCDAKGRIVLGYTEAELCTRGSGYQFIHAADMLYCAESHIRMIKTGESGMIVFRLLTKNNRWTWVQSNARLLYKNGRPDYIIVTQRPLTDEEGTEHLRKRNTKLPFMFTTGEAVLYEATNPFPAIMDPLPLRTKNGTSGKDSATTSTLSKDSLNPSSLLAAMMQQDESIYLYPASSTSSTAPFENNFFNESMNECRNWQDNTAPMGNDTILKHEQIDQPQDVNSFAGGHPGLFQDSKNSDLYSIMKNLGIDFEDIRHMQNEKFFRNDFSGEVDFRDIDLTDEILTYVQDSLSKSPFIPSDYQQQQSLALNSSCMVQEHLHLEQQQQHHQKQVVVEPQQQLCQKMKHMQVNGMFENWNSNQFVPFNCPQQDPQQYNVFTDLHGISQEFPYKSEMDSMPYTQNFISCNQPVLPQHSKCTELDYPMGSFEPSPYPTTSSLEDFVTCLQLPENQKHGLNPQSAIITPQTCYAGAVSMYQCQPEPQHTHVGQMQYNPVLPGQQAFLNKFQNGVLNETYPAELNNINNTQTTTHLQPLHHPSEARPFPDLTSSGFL
How it was run: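 Luminescence read-out: ONE-Glo reagent, 30 min at room temperature, in HG2L7.5c1 HepG2 reporter cells treated 24 h at 37C. Viability was measured beforehand by CellTiter-Fluor fluorescence after 30 min at 37C.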

[3] = qHTS assay to identify small molecule that activate the aryl hydrocarbon receptor (AhR) signaling pathway - cell viability counter screen (AID 743086); further: nearly all actives have a fitted effect of over 45% in size
How it was run: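 HepG2-AhR-luc (HG2L7.5c1) cells, 4000/well, treated 24 h at 37 C with compound; viability measured as CellTiter-Fluor fluorescence after 30 min in the same wells as the luciferase read.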

[4] = molecular target: Peroxisome proliferator-activated receptor gamma (Homo sapiens) (UniProt P37231); experiment: qHTS assay to identify small molecule agonists of the peroxisome proliferator-activated receptor gamma (PPARg) signaling pathway (AID 743094; active means well fitted activation curve with a large enough effect in the signal ratio in the repeat runs, not every such curve was filed as active; the % refers to the signal ratio)
Sequence of Peroxisome proliferator-activated receptor gamma (Homo sapiens) (P37231 whole entry, looked up): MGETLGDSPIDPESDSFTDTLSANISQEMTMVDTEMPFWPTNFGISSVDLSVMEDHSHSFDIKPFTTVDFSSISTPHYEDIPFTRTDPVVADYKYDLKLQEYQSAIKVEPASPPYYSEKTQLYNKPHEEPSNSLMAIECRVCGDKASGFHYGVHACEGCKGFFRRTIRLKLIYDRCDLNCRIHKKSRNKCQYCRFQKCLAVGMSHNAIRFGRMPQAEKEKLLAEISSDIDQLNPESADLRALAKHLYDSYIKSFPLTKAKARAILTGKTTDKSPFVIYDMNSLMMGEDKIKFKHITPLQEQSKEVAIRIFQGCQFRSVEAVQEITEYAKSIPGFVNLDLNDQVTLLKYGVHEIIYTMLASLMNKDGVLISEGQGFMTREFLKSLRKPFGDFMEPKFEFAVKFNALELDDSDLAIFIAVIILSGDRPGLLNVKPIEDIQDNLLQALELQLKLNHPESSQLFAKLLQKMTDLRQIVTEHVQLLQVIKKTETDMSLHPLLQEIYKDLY
How it was run: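 Agonist activity was taken from a beta-lactamase reporter (FRET substrate, 1 h at room temperature) in HEK293H cells carrying a PPARg UAS-bla construct. Compounds in DMSO were incubated 17 h at 37C after a 5 h cell pre-incubation.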

Measured: Potency
Potency means the concentration at half of the fitted maximal effect.

OCCCNc1ccccc1
inactive: all assays above

C=C1[C@@H]2CC[C@@H](C2)C1(C)C
inactive: all assays above

CC(C)(C)c1ccc2c(S(=O)(=O)O)c(C(C)(C)C)ccc2c1
active: [4] 9.52 µM
inactive: all other assays above

CC[C@H]1OC(=O)C[C@@H](O)[C@H](C)[C@@H](O[C@@H]2O[C@H](C)[C@@H](O[C@H]3C[C@@](C)(O)[C@@H](O)[C@H](C)O3)[C@H](N(C)C)[C@H]2O)[C@@H](CC=O)C[C@@H](C)C(=O)/C=C/C(C)=C/[C@@H]1CO[C@@H]1O[C@H](C)[C@@H](O)[C@@H](OC)[C@H]1OC
inactive: all assays above

C/C(=C(/CCO)SSCC1CCCO1)N(C=O)Cc1cnc(C)nc1N (stereo unspecified)
inactive: all assays above

CN1C(C(=O)Nc2ccccn2)C(=O)c2sc(Cl)cc2S1(=O)=O (stereo unspecified)
inactive: all assays above

N[C@H](C(=O)O)[C@@H]1CC(Cl)=NO1
inactive: all assays above

C[C@H](NCCc1ccc(O)cc1)[C@H](O)c1ccc(O)cc1
inactive: all assays above

CC(=NCc1ccccc1)c1ccccc1O
inactive: all assays above

N[C@@H](Cc1ccc(O)c(O)c1)C(=O)O
inactive: all assays above

O=C(O)Cc1nn(Cc2ccc(Br)cc2F)c(=O)c2ccccc12
inactive: all assays above

CC[C@H](C)C(=O)O[C@H]1CCC=C2C=C[C@H](C)[C@H](CC[C@@H]3C[C@@H](O)CC(=O)O3)[C@H]21
inactive: all assays above

Cc1cn([C@H]2C[C@H](O)[C@@H](CO)O2)c(=O)[nH]c1=O
inactive: all assays above

CC(CNC(=O)c1cccnc1)NC(=O)c1cccnc1 (stereo unspecified)
inactive: all assays above

COC(=O)[C@H]1[C@H]2C[C@H]3c4[nH]c5ccccc5c4CCN3C[C@H]2CC[C@@H]1O
active: [2] 18.8 µM
inactive: all other assays above

CC[C@H]1OC(=O)[C@H](C)C(=O)[C@H](C)[C@@H](O[C@@H]2O[C@H](C)C[C@H](N(C)C)[C@H]2O)[C@](C)(OC)C[C@@H](C)C(=O)[C@H](C)[C@H]2N(CCCCn3cnc(-c4cccnc4)c3)C(=O)O[C@]12C
inactive: [2] | [4]
inactive and 15 µM (active): [1]
inactive and 21.1 µM (active): [3]

C=CC(N)CCC(=O)O (stereo unspecified)
inactive: all assays above

COC1=C(OC)C(=O)C(C/C=C(\C)CC/C=C(\C)CC/C=C(\C)CC/C=C(\C)CC/C=C(\C)CC/C=C(\C)CC/C=C(\C)CC/C=C(\C)CC/C=C(\C)CCC=C(C)C)=C(C)C1=O
inactive: all assays above

CC(C)(S)C(=O)N[C@@H](CS)C(=O)O
inactive: all assays above

CC(=O)O[C@H]1C[C@@H]2CC[C@@H]3[C@H](CC[C@@]4(C)[C@H]3C[C@H]([N+]3(C)CCCCC3)[C@@H]4OC(C)=O)[C@@]2(C)C[C@@H]1[N+]1(C)CCCCC1
inactive: all assays above

CCCCCCCCCCCCCCCCCCOCC(COP(=O)([O-])OCC[N+](C)(C)C)OC (stereo unspecified)
inactive: all assays above

c1ccc(-c2ccc(C(c3ccccc3)n3ccnc3)cc2)cc1 (stereo unspecified)
active: [2] 1.06 µM
inactive: all other assays above

CC(=O)OCC(=O)[C@@]1(O)CC[C@H]2[C@@H]3CCC4=CC(=O)CC[C@]4(C)C3=CC[C@@]21C
inactive: all assays above

O=P(O)(O)C(O)(Cn1ccnc1)P(=O)(O)O
inactive: all assays above

CC1(C)S[C@@H]2[C@H](NC(=O)[C@@H](NC(=O)N3CCNC3=O)c3ccccc3)C(=O)N2[C@H]1C(=O)O
inactive: all assays above

O=S(=O)(O)CC(S)CS (stereo unspecified)
inactive: all assays above

O=C(O)c1cc2cc(Cc3cccnc3)ccc2o1
inactive: all assays above

NC[C@@H]1CC[C@@H](N)[C@@H](O[C@H]2[C@H](O)[C@@H](O[C@H]3O[C@H](CO)[C@@H](O)[C@H](N)[C@H]3O)[C@H](N)C[C@@H]2N)O1
inactive: all assays above

CC(=O)OCC1=C(C(=O)O)N2C(=O)[C@@H](NC(=O)Cc3ccccc3)[C@H]2SC1
inactive: all assays above

CCCCCCCCCC(=O)NO
inactive: all assays above

C=CCN1C(=O)C(CC(C)C)NC1=S (stereo unspecified)
inactive: all assays above

COc1ccc(/C=C/C(=O)O)cc1
inactive: all assays above

O=C(O)[C@@H]1C[C@H](CP(=O)(O)O)CCN1
inactive: all assays above

CC(C)OC(=O)Nc1ccc2nc(-c3cscn3)[nH]c2c1
active: [2] 6.68 µM
inactive: all other assays above

CCN1\C(=C/C=C/C=C/c2sc3ccccc3[n+]2CC)Sc2ccccc21
inactive: [2] | [4]
active: [1] 11.9 µM | [3] 11.9 µM and 23.7 µM

CC(C)(C)C(=O)OCC(=O)[C@H]1CC[C@H]2[C@@H]3CCC4=CC(=O)CC[C@]4(C)[C@H]3CC[C@]12C
inactive: all assays above

FC(F)(F)C(F)(F)C(F)(F)C(F)(F)C(F)(F)F
inactive: all assays above

CC12CCC(C[N+](C)(CCC[N+](C)(C)C)C1)C2(C)C (stereo unspecified)
inactive: all assays above

CO[C@H]1C[C@H](O[C@H]2[C@H](C)[C@@H](O[C@@H]3O[C@H](C)C[C@H](N(C)C)[C@H]3O)[C@@H](C)C[C@]3(CO3)C(=O)[C@H](C)[C@@H](O)[C@@H](C)[C@@H](C)OC(=O)[C@@H]2C)O[C@@H](C)[C@@H]1O
inactive: all assays above

NC(N)=NCc1cccc(I)c1
inactive: all assays above

NC[C@H]1O[C@H](O[C@H]2[C@H](O)[C@@H](O[C@H]3O[C@H](CO)[C@@H](O)[C@H](N)[C@H]3O)[C@H](N)C[C@@H]2N)[C@H](N)C[C@@H]1O
inactive: all assays above

CC1=C(/C=C/C(C)=C/C=C/C(C)=C/C=C/C=C(C)/C=C/C=C(C)/C=C/C2=C(C)CCCC2(C)C)C(C)(C)CCC1
inactive: all assays above

O=C(O)CCCC/C=C(\c1ccccc1)c1cccnc1
inactive: all assays above

CC12CCC(C1)C(C)(C)C2=O (stereo unspecified)
inactive: all assays above

O=C(Cn1cnnn1)N[C@@H]1C(=O)N2C(C(=O)O)=C(CSc3nncs3)CS[C@H]12
inactive: all assays above

O=C1C2CC3CC1CC(O)(C3)C2
inactive: all assays above

CC[C@H]1OC(=O)C[C@@H](O)[C@H](C)[C@@H](O[C@@H]2O[C@H](C)[C@@H](O)[C@H](N(C)C)[C@H]2O)[C@@H](CCN2C[C@H](C)C[C@H](C)C2)C[C@@H](C)C(=O)/C=C/C(C)=C/[C@@H]1CO[C@@H]1O[C@H](C)[C@@H](O)[C@@H](OC)[C@H]1OC
inactive: all assays above

O=P(O)(O)CP(=O)(O)O
inactive: all assays above

COc1ccc(/C=C/C(=O)Nc2ccccc2C(=O)O)cc1OC
active: [2] 3.35 µM
inactive: all other assays above

Cc1cccc(C)c1NC(=O)C1CCCCN1C (stereo unspecified)
inactive: all assays above

CCCCC[C@H](O)/C=C/[C@@H]1[C@@H](C/C=C\CCCC(=O)O)[C@@H](O)C[C@H]1O
inactive: all assays above

O=C(O)c1cc(=O)c2c3nc4ccccc4oc-3cc(=O)c2[nH]1
active: [2] 4.22 µM
inactive: all other assays above

CO/N=C(\C(=O)N[C@@H]1C(=O)N2C(C(=O)[O-])=C(C[n+]3ccc(N)n3CCO)CS[C@H]12)c1csc(N)n1
inactive: all assays above

CC(C)CCC[C@@H](C)[C@H]1CC[C@H]2[C@@H]3CC=C4C[C@@H](O)CC[C@]4(C)[C@H]3CC[C@]12C
inactive: all assays above

CC/C=C\C/C=C\C/C=C\C/C=C\C/C=C\C/C=C\CCC(=O)O
inactive: all assays above

O=c1[nH]c(=O)n([C@H]2C[C@H](O)[C@@H](CO)O2)cc1/C=C/Br
inactive: all assays above

COc1c(O)cc2c(c1O)[C@@H]1O[C@H](CO)[C@@H](O)[C@H](O)[C@H]1OC2=O
inactive: all assays above

NC(=O)[C@H]1O[C@@H](O)[C@H](O)[C@@H](O)[C@@H]1O
inactive: all assays above

NC(=O)[C@@H]1CCCN1C(=O)[C@H](Cc1cnc[nH]1)NC(=O)[C@@H]1CCC(=O)N1
inactive: all assays above
